Compound activity (PubChem BioAssay)
In the library only some 3.6% were active in any assay of this set; here they are far more common.
Pf apPOL inh: Pf-apPOL DNA polymerase inhibition. Recombinant Pf-apPOL, molecular beacon fluorescence, 1.5 h. inhibition, % at 10 µM. 210,000 tested, 0.25% active
mHTT CaM bind: inhibitors of human mutant huntingtin-calmodulin interaction. P42858. AlphaScreen His-mHTT/GST-CaM binding, luminescence. inhibition, % at 15 µM. 190,000 tested, 3.6% active
Target sequence (P42858 whole entry, looked up, change not shown): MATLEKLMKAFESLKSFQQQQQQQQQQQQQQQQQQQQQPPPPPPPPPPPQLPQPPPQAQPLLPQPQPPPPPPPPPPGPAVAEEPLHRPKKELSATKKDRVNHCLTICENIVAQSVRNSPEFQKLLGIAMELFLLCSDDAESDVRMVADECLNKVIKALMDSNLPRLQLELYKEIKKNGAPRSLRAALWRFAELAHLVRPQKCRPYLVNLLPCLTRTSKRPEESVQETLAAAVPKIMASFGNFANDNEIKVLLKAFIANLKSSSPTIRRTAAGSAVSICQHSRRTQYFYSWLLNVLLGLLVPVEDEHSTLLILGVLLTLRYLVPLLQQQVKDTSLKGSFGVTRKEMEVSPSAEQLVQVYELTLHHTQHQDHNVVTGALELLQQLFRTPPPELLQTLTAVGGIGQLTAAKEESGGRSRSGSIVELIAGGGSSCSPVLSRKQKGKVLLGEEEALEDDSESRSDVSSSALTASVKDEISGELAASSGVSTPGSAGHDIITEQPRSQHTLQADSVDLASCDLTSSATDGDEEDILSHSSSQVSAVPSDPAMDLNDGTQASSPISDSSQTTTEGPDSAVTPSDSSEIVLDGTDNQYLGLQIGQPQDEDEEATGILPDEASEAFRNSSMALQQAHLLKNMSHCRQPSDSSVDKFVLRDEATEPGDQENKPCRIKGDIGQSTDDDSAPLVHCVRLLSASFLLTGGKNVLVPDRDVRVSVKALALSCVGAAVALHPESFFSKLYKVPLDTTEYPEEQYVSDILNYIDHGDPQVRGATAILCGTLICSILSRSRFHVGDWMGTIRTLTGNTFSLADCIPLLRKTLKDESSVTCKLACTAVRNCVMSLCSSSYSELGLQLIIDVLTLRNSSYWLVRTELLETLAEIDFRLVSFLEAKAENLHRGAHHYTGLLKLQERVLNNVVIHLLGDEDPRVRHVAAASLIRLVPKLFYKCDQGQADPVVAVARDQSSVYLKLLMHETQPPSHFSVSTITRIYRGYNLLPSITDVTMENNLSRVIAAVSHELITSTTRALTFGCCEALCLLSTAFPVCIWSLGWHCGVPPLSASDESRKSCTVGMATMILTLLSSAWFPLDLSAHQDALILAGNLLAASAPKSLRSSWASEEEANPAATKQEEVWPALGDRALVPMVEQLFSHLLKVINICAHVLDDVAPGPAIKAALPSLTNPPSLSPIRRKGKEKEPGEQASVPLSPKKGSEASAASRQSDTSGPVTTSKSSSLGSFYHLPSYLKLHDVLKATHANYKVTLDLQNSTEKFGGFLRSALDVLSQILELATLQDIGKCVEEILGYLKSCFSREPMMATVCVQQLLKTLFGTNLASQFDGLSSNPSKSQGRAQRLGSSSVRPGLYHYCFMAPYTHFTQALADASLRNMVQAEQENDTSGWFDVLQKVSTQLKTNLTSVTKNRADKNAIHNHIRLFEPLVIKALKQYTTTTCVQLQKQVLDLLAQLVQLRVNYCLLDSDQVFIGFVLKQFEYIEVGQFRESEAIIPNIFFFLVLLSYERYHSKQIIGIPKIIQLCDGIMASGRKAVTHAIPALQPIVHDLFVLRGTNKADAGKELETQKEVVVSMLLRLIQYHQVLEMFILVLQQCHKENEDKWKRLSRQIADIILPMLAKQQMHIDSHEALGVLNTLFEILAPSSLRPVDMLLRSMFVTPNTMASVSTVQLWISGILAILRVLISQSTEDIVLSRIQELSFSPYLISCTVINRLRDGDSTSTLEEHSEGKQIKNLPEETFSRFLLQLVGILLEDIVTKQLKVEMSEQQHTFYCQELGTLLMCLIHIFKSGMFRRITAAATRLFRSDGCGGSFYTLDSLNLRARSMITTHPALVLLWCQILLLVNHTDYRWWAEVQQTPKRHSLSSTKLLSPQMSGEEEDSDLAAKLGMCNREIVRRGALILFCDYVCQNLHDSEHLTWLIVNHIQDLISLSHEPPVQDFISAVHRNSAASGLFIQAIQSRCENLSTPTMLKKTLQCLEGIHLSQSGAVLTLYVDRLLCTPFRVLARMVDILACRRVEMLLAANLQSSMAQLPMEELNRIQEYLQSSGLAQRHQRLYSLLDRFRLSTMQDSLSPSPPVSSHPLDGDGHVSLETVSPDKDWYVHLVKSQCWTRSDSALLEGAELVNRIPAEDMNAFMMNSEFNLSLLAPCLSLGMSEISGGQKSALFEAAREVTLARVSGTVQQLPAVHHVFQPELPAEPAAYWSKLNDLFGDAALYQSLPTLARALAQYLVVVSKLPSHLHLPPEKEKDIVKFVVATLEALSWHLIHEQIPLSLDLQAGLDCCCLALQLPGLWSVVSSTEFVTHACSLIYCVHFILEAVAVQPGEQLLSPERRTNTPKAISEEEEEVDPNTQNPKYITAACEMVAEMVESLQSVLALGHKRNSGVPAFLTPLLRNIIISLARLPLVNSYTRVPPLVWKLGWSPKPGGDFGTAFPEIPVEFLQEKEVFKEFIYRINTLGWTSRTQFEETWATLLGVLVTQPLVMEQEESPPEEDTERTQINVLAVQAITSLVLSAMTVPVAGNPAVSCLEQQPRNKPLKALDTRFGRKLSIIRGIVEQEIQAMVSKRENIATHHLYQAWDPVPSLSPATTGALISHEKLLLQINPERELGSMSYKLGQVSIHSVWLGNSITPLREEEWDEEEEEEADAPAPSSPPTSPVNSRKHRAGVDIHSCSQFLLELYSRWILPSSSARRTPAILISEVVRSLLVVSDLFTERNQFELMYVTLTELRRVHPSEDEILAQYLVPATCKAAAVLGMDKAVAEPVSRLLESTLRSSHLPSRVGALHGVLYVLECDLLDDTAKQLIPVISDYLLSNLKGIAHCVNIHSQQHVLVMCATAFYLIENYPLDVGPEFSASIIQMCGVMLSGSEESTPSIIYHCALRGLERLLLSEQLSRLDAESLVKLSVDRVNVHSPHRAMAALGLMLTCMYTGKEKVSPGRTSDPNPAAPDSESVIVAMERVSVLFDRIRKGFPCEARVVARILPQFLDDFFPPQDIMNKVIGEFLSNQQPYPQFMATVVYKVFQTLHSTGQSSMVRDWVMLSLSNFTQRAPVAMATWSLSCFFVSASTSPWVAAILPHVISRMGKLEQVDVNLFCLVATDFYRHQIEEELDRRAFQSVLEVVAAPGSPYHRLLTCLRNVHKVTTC
A number is an active result; 0 = inactive; - = not tested or not shown; + = active, no number. Cut-off read from the data, not from the text of the source: active = inhibition above about 50%; inactive = the rest.

SMILES	Pf apPOL inh	mHTT CaM bind
COC(=O)c1cnc2nc(C)ccc2c1Nc1ccc(C)cc1Cl	0	0
COc1cc(C)c(S(=O)(=O)Nc2ccccn2)cc1C	0	0
C[C@H](c1ccccc1)N1C[C@@H](COCc2ccccc2)Oc2cc(N3CC[C@@H](N(C)C)C3)ccc2S1(=O)=O	0	100.2
O=c1cc(CO)oc(C(Nc2ccccn2)c2cccc([N+](=O)[O-])c2)c1O (stereo not drawn)	0	0
CC(C)C1C(=O)N(Cc2cn(CCC3OCCO3)nn2)CCS(=O)(=O)N1Cc1ccc(-c2ccc(Cl)c(Cl)c2)cc1 (stereo not drawn)	0	98
O=C(Cc1cccnc1)N1CCCC2(C1)Nc1ccccc1NC2=NC1CCCC1 (stereo not drawn)	0	0
Cc1cccc(C(=O)Nc2ccc(F)cc2)c1	0	0
O=[N+]([O-])c1cc(Oc2ccc3c(c2)CCC3)cc(-n2cnnn2)c1	-	51
COc1ccc(C(=O)ON=C2C(C)=CC(=O)C=C2C)cc1	0	55
CCOC(=O)c1cnc2nc(C)ccc2c1Nc1ccc(F)c(F)c1	0	0
O=C(Cc1ccccc1Cl)N1CCC2(C1)C(=O)Nc1ccccc12 (stereo not drawn)	0	0
COc1ccccc1[C@H]1C(c2cccc(C)c2)=NN(c2ccccc2)[C@@H]1CO	0	86
Cc1ccc2c(c1)NC(=O)c1cc(NS(=O)(=O)CCN3C(=O)CCCC3=O)ccc1O2	0	0
Cc1ccn2c(NCc3ccccc3)c(-c3ccccc3O)nc2c1	0	80
CCN1CCN(CC(=O)N2N=C(c3ccc(C)c(C)c3)CC2c2cccn2C)CC1 (stereo not drawn)	0	98.7
O=C(Nc1c2c(nn1-c1ccc([N+](=O)[O-])cc1)CSC2)c1ccc(F)cc1	58	0
N#CC1=C(N)n2c(s/c(=C\c3ccco3)c2=O)=C(C#N)C1c1ccco1 (stereo not drawn)	0	0
COC(=O)COc1ccc2oc(=O)c(-c3ccc(Br)cc3)c(C)c2c1	0	0
O=c1c2nc(-c3cccs3)cn2ccn1-c1cccc(F)c1	0	0
CCN1CCN(c2ccc(N3CCC(C(=O)NCCC4=CCCCC4)CC3)nn2)CC1	0	0
CCOc1ccc(N2C(=O)NC(=O)/C(=C\c3cc(Cl)c(OCC(=O)O)c(Cl)c3)C2=O)cc1	0	0
O=C(CCNc1cccc(F)c1)c1cccc([N+](=O)[O-])c1	0	0
CC(NC(=O)c1cnc(N2CCN(c3ncccn3)CC2)c2ccccc12)c1ccccc1 (stereo not drawn)	0	0
CC(C)(C)CC(=O)Nc1nnc(CC(C)(C)C)s1	-	0
Nc1cccc(Oc2c(F)c(F)c(Oc3cccc(N)c3)c(F)c2F)c1	0	0
SMILES	Pf apPOL inh	mHTT CaM bind
Oc1ccccc1C1CC(c2ccc3c(c2)OCO3)=NC(c2cccc(F)c2)N1 (stereo not drawn)	0	0
COc1ccc(Cl)cc1C(=O)Oc1cc(C)[nH]c(=O)c1[N+](=O)[O-]	0	0
Cc1n[nH]c(C)c1S(=O)(=O)N1CCC(C(=O)Nc2ccc(Br)cc2F)CC1	0	0
O=C1N=C(N2CCOCC2)S/C1=C\C1=Cc2ccccc2OC1	-	0
O=C1CN(C(=O)c2ccc(F)cc2)C(c2ccc(F)cc2)c2cc(Br)ccc2N1 (stereo not drawn)	0	0
CN1C(=N)NC(=O)/C1=C/c1ccc(Br)s1	0	0
Cc1cc(N2CCN(C(=O)c3cccs3)CC2)c(F)cc1[N+](=O)[O-]	0	0
Cc1ccc(F)c(NC(=O)C2CCc3nc(N4CCOCC4)ncc3C2)c1 (stereo not drawn)	0	0
COc1ccc(-c2c3c(=O)n(C)c(=O)n(C)c3cn2-c2ccccc2O)cc1	92.3	0
CN(C)c1ccc(Cc2ccc(N(C)C)cc2)cc1	0	-
N#CC1=C(N)N(c2ccccc2)C2=C(C(=O)CCC2)C1c1ccsc1 (stereo not drawn)	0	0
COc1cccc(NC(=O)CN(C)S(=O)(=O)c2ccc3[nH]c4c(c3c2)CCCC4)c1	0	0
O=C(O)C(O)Cc1ccc(O)c(O)c1 (stereo not drawn)	84	-
COC(=O)c1ccc(Oc2coc3cc(OCC(=O)c4ccccc4)ccc3c2=O)cc1	0	0
COc1ccc(I)cc1S(=O)(=O)n1nnc2ccccc21	0	89
O=[N+]([O-])c1ccc(-c2csc(Nc3cc(Cl)cc(Cl)c3)n2)cc1	0	0
CC1=CC(=NS(=O)(=O)c2ccc(Cl)cc2)C(C)=CC1=O	0	65.0
Cc1cccc(NC(=O)C2CCCN(C(=O)c3ccccc3F)C2)c1 (stereo not drawn)	0	0
CC(=O)N1CCc2cc(Br)cc(S(=O)(=O)CCC(=O)NCc3ccco3)c21	0	0
CC(=O)N1c2c(cc(Br)cc2S(=O)(=O)Nc2ccc(C(F)(F)F)cc2)CC1C (stereo not drawn)	0	91.0
Cc1nc2c(C(=O)NCc3cccnc3)cnn2c(C)c1Cc1cccc(Br)c1	0	58
Nc1cc(N)cc(Oc2cc(N)cc(N)c2)c1	-	95.1
Cc1cccc(-c2cncc(C(=O)NCC3CCCO3)c2)c1C (stereo not drawn)	0	0
O=C(c1ccncc1)N1CCC(CCOc2ccccc2F)CC1	0	0
CC1(C)CC(=C2C(=O)c3ccccc3C2=O)C=C2c3ccccc3C(=O)C21 (stereo not drawn)	0	65
